# Counter-ions that a name gives are not always drawn. Among all 5,300 compounds or so, about 130 (2.5%) showed an effect of 50% or more. For the sample, strong results were picked, then their nearest neighbours and some compounds at random.
# System: M. mycetomatis strain mm55
# Conditions: primary screen, metabolic activity vs growth control; 96 h, 2 µM; inhibitor
row,SMILES,% viability [%]
1,"c1ccc(NCc2ccc(CNc3ccccn3)cc2)nc1 [ONC0004550, wz 811]",63.57
2,"C[N+]1(C)C2CCC1CC(OC(=O)C(CO)c1ccccc1)C2 (stereo not drawn) [ONC0003986, methylatropine nitrate]",73.02
3,"C[C@]12CC[C@@H]3c4ccc(O)cc4CC[C@H]3[C@@H]1CC[C@@H]2OC(=O)CCC1CCCC1 [ONC0000738, estradiol cypionate]",84.11
4,"NCC(=O)CCC(=O)O [ONC0004291, aminolevulinic acid hydrochloride]",48.43
5,"C=C1NCC[C@@H](C(=O)O)N1 [ONC0005375, ectoinezwitterion]",125.4
6,"CO[C@@H](C(=O)N1Cc2n[nH]c(NC(=O)c3ccc(N4CCN(C)CC4)cc3)c2C1)c1ccccc1 [ONC0004749, danusertib pha739358]",112.5
7,"CNc1nc(-c2ccc3c(N)n[nH]c3c2)cc(N2C[C@@H](C(=O)NC3CCCCC3)CC[C@H]2C)n1 [ONC0002484, gsk2334470]",37.41
8,"CN(C)[C@@H]1C(=O)C(C(N)=O)C(=O)[C@@]2(O)C(=O)C3C(=O)c4c(O)ccc(Cl)c4[C@@H](O)[C@H]3C[C@@H]12 (stereo partly drawn) [ONC0000432, demeclocycline hydrochloride]",77.24
9,"CC1=C(C(=O)O)N2C(=O)[C@@H](NC(=O)[C@H](N)C3=CCC=CC3)C2SC1 (stereo partly drawn) [ONC0000708, cephradine]",86.49
10,"CCCCCC(O)c1cccc(OCc2ccc3ccccc3n2)c1 (stereo not drawn) [ONC0005481, rev5901 l655238]",92.78
11,"COc1ccc([C@]2(O)CC[C@@H](N3CC[C@@H](NC(=O)CNC(=O)c4cccc(C(F)(F)F)c4)C3)CC2)cn1 [ONC0000726, incb 3284]",81.5
12,OCCCNc1cc(-c2ccnc(Nc3cccc(Cl)c3)n2)ccn1 [cgp60474],9.09
13,"OCCN1CCN(CCCN2c3ccccc3Sc3ccc(C(F)(F)F)cc32)CC1 [ONC0003193, fluphenazine hydrochloride]",105.7
14,"COc1ccc2c(NC(=O)Nc3cccc(C(F)(F)F)n3)ccnc2c1 [ONC0002529, a1070722]",76.76
15,"Oc1c(I)cc(I)c2cccnc12 [ONC0000463, iodoquinol]",67.55
16,"CCCC[C@H](C)C[C@H](O)/C=C/[C@H]1[C@H](O)CC(=O)[C@@H]1CCCC/C=C/C(=O)O [ONC0005482, limaprost]",96.34
17,"COc1cc(N)c(Cl)cc1C(=O)N[C@@H]1CCN(CCCOc2ccc(F)cc2)C[C@@H]1OC (racemic) [ONC0002671, cisapride]",79.76
18,"C[C@]12C=CC(=O)C=C1CCC1C2[C@@H](O)C[C@@]2(C)C1CC[C@]2(O)C(=O)COC(=O)CCC(=O)O (stereo partly drawn) [ONC0004028, prednisolone hemisuccinate]",62.59
19,"O=c1[nH]c2ccccc2n1C1CCN(CCCC(c2ccc(F)cc2)c2ccc(F)cc2)CC1 [ONC0000675, pimozide]",106.9
20,"CCC(C/C=C/c1ccccc1)(c1ccccc1)N(C)CC1CC1 (stereo not drawn) [ONC0003075, igmesine]",61.21

row,SMILES,% viability [%]
1,"COc1ccc(NS(=O)(=O)c2ccc(N)cc2)nn1 [ONC0000622, sulfamethoxypyridazine]",113.3
2,"CC(COc1ccccc1)NC(C)[C@H](O)c1ccc(O)cc1 (stereo partly drawn) [ONC0000598, isoxsuprine hydrochloride]",84.27
3,"O=C(Nc1ccc(Cl)nc1)c1ccc(Cl)cc1 [ONC0002468, ica110381]",70.91
4,"CCOC(=O)N1CSCC1C(=O)O (stereo not drawn) [ONC0002766, 3ethyl thiazolidine34dicarboxylate]",97.19
5,"CN(C)c1ccc(/C=C2\CCCN=C2c2cccnc2)cc1 [ONC0002266, dmabanabaseine]",49.52
6,"CC(C)OC(=O)CNC(=O)[C@H](CS)NC(=O)CC[C@H](N)C(=O)O [ONC0002985, glutathionemonoisopropylester]",70.59
7,"COc1c2ccoc2cc2oc(=O)ccc12 [ONC0003294, bergapten]",47.96
8,"COc1cc([S+](C)[O-])ccc1-c1nc2ncccc2[nH]1 (stereo not drawn) [ONC0002956, sulmazole]",88.35
9,"COc1ccc(/C=C/C(=O)O)cc1 [ONC0003824, trans4methoxycinnamicacid]",65.15
10,"COc1cccc2c1C(=O)c1c(O)c3c(c(O)c1C2=O)C[C@@](O)(C(=O)CO)C[C@@H]3O[C@H]1C[C@H](N)[C@@H](O)[C@H](C)O1 [ONC0004636, epirubicin hydrochloride]",92.65
11,"CC(C)[C@H](N)C(=O)OCCOCn1cnc2c(=O)[nH]c(N)nc21 [ONC0004144, valacyclovir hydrochloride]",101.2
12,"NC(=O)c1nc(F)c[nH]c1=O [ONC0003386, favipiravir]",85.13
13,"C[C@H]1COC2=C1C(=O)C(=O)c1c2ccc2c1CCCC2(C)C [ONC0001081, cryptotanshinone]",49.66
14,"CC(C)N[C@@H]1CCn2c(=O)[nH]c3cccc(c32)[C@H]1O [ONC0001941, zilpaterolhcl]",67.69
15,"Cc1cccc(NC(=O)N[C@@H]2N=C(c3ccccc3)c3ccccc3N(CC(=O)c3ccccc3C)C2=O)c1 [ONC0005568, ym022]",88.21
16,"COc1cc(O)c2c(c1)C(=O)c1cc(C)cc(O)c1C2=O [ONC0004501, rheochrysidin physcione]",41.39
17,"CCCC[P+](CCCC)(CCCC)Cc1ccc(NC(=O)[C@H](Cc2ccc3ccccc3c2)N=C(NC2CCCCC2)NC2CCCCC2)cc1 [ONC0000223, win64338]",62.1
18,"O=c1[nH]ccc2cc(OC3CCNCC3)ccc12 [ONC0001198, sar407899 hydrochloride]",94.6
19,"CC[C@@H]1C(=O)N(C)c2cnc(Nc3ccc(C(=O)N[C@H]4CC[C@H](N5CCN(CC6CC6)CC5)CC4)cc3OC)nc2N1C(C)C [ONC0005061, bi6727 volasertib]",89.64

# Reference: publication PMC12670160, “A drug-repurposing screen of FDA- and EMA-approved drugs identifies two NF-κB inhibitors active against eumycetoma” (Journal of Antimicrobial Chemotherapy, 2025)
